# From article PMC12136788
# Substitutions are numbered along the chain they refer to. In all, about 5,800 sequences were measured (“enrichment r”: median about 0.68, highest 2% from about 11 on). What follows is part of a selection rich in the highest values, with near analogues and random picks from the rest.
# T1: UNK ZnF1-6 (called full-length) (human, UniProt Q9C0B0 30-357)
# T1 sequence: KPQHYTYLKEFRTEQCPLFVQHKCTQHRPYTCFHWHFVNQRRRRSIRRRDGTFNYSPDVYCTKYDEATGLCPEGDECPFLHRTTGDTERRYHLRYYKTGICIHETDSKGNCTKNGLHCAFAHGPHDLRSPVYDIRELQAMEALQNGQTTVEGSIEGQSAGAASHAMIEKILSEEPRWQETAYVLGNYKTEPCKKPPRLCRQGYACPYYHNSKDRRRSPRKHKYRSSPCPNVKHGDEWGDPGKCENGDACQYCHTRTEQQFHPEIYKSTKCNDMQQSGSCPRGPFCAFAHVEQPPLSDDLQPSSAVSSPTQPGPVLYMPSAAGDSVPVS
# B1: chr4:54297753:54297953:+|3pUTR|ENSG00000134853|msi1|FALSE|unique (ssRNA)
# RNA: GGGAGUUCUACAGUCCGACGAUCUUUUUAUGAUGACAAUCAAAGCCGGCCUGAGAAACACUAUUUGUGACUUUUUAAACGAUUAGUGAUGUCCUUAAAAUGUGGUCUGCCAAUCUGUACAAAAUGGUCCUAUUUUUGUGAAGACAACAGAGGAUUGAGCAUCA
# B2: chr10:87746157:87746259:+|3pUTR|ENSG00000198682|unk|FALSE|unique (ssRNA)
# RNA: GGGAGUUCUACAGUCCGACGAUCAACUGAAGACCAAAUCUUAGCAGGUAAAAGCAAUAUUCUUAUACAUUUCAUAAUAAAAUUAGCUCUAUGUAUUUUCUACUGCACCUGAGCAGGCAGGUCCCAGAUUUCUUAAGGCUUUGUCAACAGAGGAUUGAGCAUCA
# B3: chr12:100626600:100626701:+|3pUTR|ENSG00000139354|unk|FALSE|unique (ssRNA)
# RNA: GGGAGUUCUACAGUCCGACGAUCAAUUUUAUCAUCAAGUAUUCCCUUAUAAAACCAAGUAACACUUCUUUAUCAGUAACUUUUAGAACUUAAAAGAAAGCAAAAAGUAAAUGGAAUUGUAGGCAAUUUAUGAAUCCUAGUAGACAACAGAGGAUUGAGCAUCA
# B4: chr10:87814449:87814585:-|CDS|ENSG00000138138|unk|FALSE|bound_elsewhere (ssRNA)
# RNA: GGGAGUUCUACAGUCCGACGAUCUUUAAUUUUCCGUUUGACAAUAUUUGGUGCAGUGACAUACUUUACUAUCAAAUGGAUGGUAGAUGCAAUUGAUCCAACCAGAAAGCAAAAAGUAGAAGCUCAGAAACAGGUAUGAUUGAACAACAGAGGAUUGAGCAUCA
# B5: ENSG00000104805:stop:overlap|stop_codon|ENSG00000104805|stop_codon|NA|stop_codon (ssRNA)
# RNA: GGGAGUUCUACAGUCCGACGAUCAGUUGAAGGAGGUGUGGGAGGAGCUGGAUGGACUGGACCCCAACAGCAUCCCAAAGUGCUAGGAUUACAGGCGUGAGUCACUGCGCCCGGCCUCGAAAGCCCUUUCUCUAUGGUGGAUCACAACAGAGGAUUGAGCAUCA
# B6: chr2:45599705:45599806:-|CDS|ENSG00000068784|msi1|total|mutant (ssRNA)
# RNA: GGGAGUUCUACAGUCCGACGAUCCUCAUAUGUUCUCUUUGUGGUUUGACCGAACCGCUCUGUGGCUAUUGCUGAUACUGCUUCCGAAGACAGAAAAAAUAAAUUGGAUACUGUACAGACUCUGAAAACAGCCAAGACAAAACACAACAGAGGAUUGAGCAUCA
# B7: chr1:93365539:93365640:+|3pUTR|ENSG00000117505|unk|FALSE|unique (ssRNA)
# RNA: GGGAGUUCUACAGUCCGACGAUCAGGAGGCAAAAUUGCACCCUGUUGAAAACCACCACCUUAGAUCAUCUAGGUUUUACUUUUAGGAUAAGACACUUGAGGGAAAGGCUGUGAAACUGAACCUCUGUUAGAAGCAACACACAGCAACAGAGGAUUGAGCAUCA
# B8: chr2:171983412:171983537:+|3pUTR|ENSG00000128708|unk|total|mutant (ssRNA)
# RNA: GGGAGUUCUACAGUCCGACGAUCUGAUGACUUUAAUUUUAAAAUCUUGUGACAUUUUGCUUAUACUAAAAGUUAUCUAUCUUCCGUUGAAUAUUUUCUUUUGGAGAGAUUGUAUAUUUUAAAAUACUGUUCCGAGUUUAUGAGCAACAGAGGAUUGAGCAUCA
# B9: chr19:41330322:41331077:-|three_prime_utr|ENSG00000105329|control|control|control (ssRNA)
# RNA: GGGAGUUCUACAGUCCGACGAUCGUCUGCACUAUUCCUUUGCCCGGCAUCAAGGCACAGGGGACCAGUGGGGAACACUACUGUAGUUAGAUCUAUUUAUUGAGCACCUUGGGCACUGUUGAAGUGCCUUACAUUAAUGAACUCCAACAGAGGAUUGAGCAUCA
# B10: chr12:88196262:88196297:+|3pUTR|ENSG00000139324|msi1_unk|FALSE|overlapping (ssRNA)
# RNA: GGGAGUUCUACAGUCCGACGAUCUGUAUACUUGUUUUUAACUUUAAAUGUAAUUUUUAAUCAGGUAAAGUUUGACACAUGUAUAGCUACAUACACACAUUUUUAAUGGUGCUCAUAUAUACUGUAUUUUUUGUUGUUUAGUUUCAACAGAGGAUUGAGCAUCA
# B11: chr5:136976780:136976881:-|3pUTR|ENSG00000152377|msi1|FALSE|unique (ssRNA)
# RNA: GGGAGUUCUACAGUCCGACGAUCCUUAAAUUAGCAUGUUCCAAUCCAGUCGGCAUUGCCUGAAUACAGUAGCAUCAUACCUAUAGUUGGUCUUAGAUAAGAAAUGAACUACUUGAUAUAGCAAAGUCCUUUGGCUUCGUAAAUCAACAGAGGAUUGAGCAUCA
# B12: chr3:168010103:168010202:-|3pUTR|ENSG00000173905|msi1_unk|total|mutant (ssRNA)
# RNA: GGGAGUUCUACAGUCCGACGAUCGCUCAAACAUAAAUCUGCCUACUGAACUCCCGGAUAUUUAAUUACAAAAAUUAAGAACUCCGACUUUUUUAAAACUUUUGUAUCCGAAAUGCGCAUACAUUUAUAUGAAUAUAUUUUGAUCAACAGAGGAUUGAGCAUCA
# B13: chr12:50748518:50748596:+|3pUTR|ENSG00000066084|msi1_unk|FALSE|overlapping (ssRNA)
# RNA: GGGAGUUCUACAGUCCGACGAUCUCAAAUUCAAACUACAGUACUGUGUAAUUAUGUAUAAAGUUUUUUUAUUUAUUUGAAGUUAGACUAGAUAUACGUUUUUAAAUUUAACAUCUGGCUGGACAGUGUUCUAUUAACUCAUUGCAACAGAGGAUUGAGCAUCA
# B14: chr3:168010103:168010202:-|3pUTR|ENSG00000173905|msi1_unk|FALSE|overlapping (ssRNA)
# RNA: B12 RNA with C53U, C54A, C83U, C84A, C107U, C108A
# B15: chr5:24509697:24509799:-|CDS|ENSG00000040731|unk|FALSE|unique (ssRNA)
# RNA: GGGAGUUCUACAGUCCGACGAUCACUCGACUAUGAGAGCCGAAGACUUUAUACUCUGAAAGUCGAAGCAGAAAACACCCAUGUAGAUCCCCGUUUUUAUUACCUAGGACCAUUUAAAGAUACUACCAUAGUGAAAAUCUCUAUCAACAGAGGAUUGAGCAUCA
# B16: chr11:118396625:118396726:+|3pUTR|ENSG00000110344|msi1|FALSE|bound_elsewhere (ssRNA)
# RNA: GGGAGUUCUACAGUCCGACGAUCAACUUGACAAUGCUCCCCUGGCUUGCAGGAAAUUAUACUUAUUAUAGCAUCACCAAGUUUAGAAAUCAUCACUAAUUUUCACCCUCUGUUGUCUCUUCAUAUUCUUCUUCCUUUUCCUAACAACAGAGGAUUGAGCAUCA
# B17: chr6:105100707:105100870:-|3pUTR|ENSG00000112276|msi1|total|mutant (ssRNA)
# RNA: GGGAGUUCUACAGUCCGACGAUCUGAGAUAUAUAUUUUCACAGUCUUUUCCCGAUAUAUUAUUGUUUUAACUUAACAAAUCUCCGCAAUCUCUCAAUGCCUUUUCACUUAUUUUUUUCCAAGUUAUGAUUCUUUUUCCUCACACAACAGAGGAUUGAGCAUCA
# B18: chr3:64018827:64018930:-|CDS|ENSG00000163636|unk|FALSE|unique (ssRNA)
# RNA: GGGAGUUCUACAGUCCGACGAUCUGAACUCAUGGAUUAUAAAACAUUUGUGACUUAUACUGUCUAUGUCAGUAUGAUUGCCUUAGAAAGACCAGAUCUCAGGGAAAAGGUAAUGACCAAACUUUAAUACUCAAAUUUAAAGACCAACAGAGGAUUGAGCAUCA
# B19: chr6:105100707:105100870:-|3pUTR|ENSG00000112276|msi1|FALSE|unique (ssRNA)
# RNA: B17 RNA with C51U, C52A, C83U, C84A
# B20: chr9:5123879:5124511:-|three_prime_utr|ENSG00000120210|control|control|control (ssRNA)
# RNA: GGGAGUUCUACAGUCCGACGAUCCUGGUAAAUUGGAUUGCCAUAUGCAGAAGAAUGAAACUGGACCCAUAUUUAUCACCAUAUAGAAAAAUUAACUCGAUCGAUUACAGACUUAAAUGUAAGAUCUGAAACUAGAAAAAUACUCAACAGAGGAUUGAGCAUCA
# B21: chr20:59325757:59325866:+|3pUTR|ENSG00000124205|unk|FALSE|unique (ssRNA)
# RNA: GGGAGUUCUACAGUCCGACGAUCUUAUGUGGAUCUGUUCAAAGUAGUCACUGUAUAUACGUAUAGAGAGGUAGAUAGGUAGGUAGAUUUUAAAUUGCAUUCUGAAUACAAACUCAUACUCCUUAGAGCUUGAAUUACAUUUUUCAACAGAGGAUUGAGCAUCA
# B22: chr12:48342538:48342639:-|3pUTR|ENSG00000167528|unk|FALSE|unique (ssRNA)
# RNA: GGGAGUUCUACAGUCCGACGAUCUUGUUAAACAUUUUGAGUAUCACUCUUGCAUACUGUUACUAUUAUAUUUUCUCUAUAUAUAGACAGAAAGGCCAUUUUAGAAUAUUAAAGGCUCUGAAAAUUUCUGCAGUAGACCCAACUCAACAGAGGAUUGAGCAUCA
# B23: chr8:103442975:103443076:+|3pUTR|ENSG00000164934|msi1|FALSE|bound_elsewhere (ssRNA)
# RNA: GGGAGUUCUACAGUCCGACGAUCGGACUAGAUUAAUUGCAAACAUUUUAGUUAUAUGUGUAGAGCUUUAUUGUUACUCCUUUUAGCUACCCUGAAAAAUGAUCCUUAAAGGUGGCCUAGUUGGUAAGACUGUUUUAUCCUUAACAACAGAGGAUUGAGCAUCA
# Molecular target: T1, UNK ZnF1-6 (called full-length)
# Experiment: nsRBNS (natural sequence RNA bind-n-seq); RBNS binding buffer (assumed for nsRBNS): 25 mM Tris pH 7.5, 150 mM KCl, 3 mM MgCl2, 0.01% Triton X-100, 500 ug/ml BSA, 20 U/ml SUPERase-In, 4 C; UNK is unkempt and MSI1 is Musashi-1; names of the RNAs are library labels; protein concentration not given here; high values mean tight binding
row,Binder,binding signal
1,B1,0.454 enrichment R
2,B2,18.7 enrichment R
3,B3,4.55 enrichment R
4,B4,0.395 enrichment R
5,B5,0.682 enrichment R
6,B6,0.362 enrichment R
7,B7,5.47 enrichment R
8,B8,0.599 enrichment R
9,B9,2.74 enrichment R
10,B10,3.56 enrichment R
11,B11,8.89 enrichment R
12,B12,3.17 enrichment R
13,B13,6.56 enrichment R
14,B14,12.6 enrichment R
15,B15,1.94 enrichment R
16,B16,4.24 enrichment R
17,B17,3.08 enrichment R
18,B18,0.48 enrichment R
19,B19,18.7 enrichment R
20,B20,21.7 enrichment R
21,B21,20.3 enrichment R
22,B22,3.54 enrichment R
23,B23,6.96 enrichment R
